# Hit rate of the full screen: of about 72,000 compounds, about 1,600 (2.2%) were called active. A call without a number means that no potency is given here. This is one part of a sample in which actives are shown more often than they occur. The call rests on the fitted dose curve; in most records, active means well fitted inhibition curve with a large enough effect; inconclusive means small, poorly fitted or top-dose-only effect; inactive means flat fitted curve, though single readings scatter.
# Target: Luciferin 4-monooxygenase (Photinus pyralis) (UniProt P08659)
# Sequence (P08659 whole entry, looked up): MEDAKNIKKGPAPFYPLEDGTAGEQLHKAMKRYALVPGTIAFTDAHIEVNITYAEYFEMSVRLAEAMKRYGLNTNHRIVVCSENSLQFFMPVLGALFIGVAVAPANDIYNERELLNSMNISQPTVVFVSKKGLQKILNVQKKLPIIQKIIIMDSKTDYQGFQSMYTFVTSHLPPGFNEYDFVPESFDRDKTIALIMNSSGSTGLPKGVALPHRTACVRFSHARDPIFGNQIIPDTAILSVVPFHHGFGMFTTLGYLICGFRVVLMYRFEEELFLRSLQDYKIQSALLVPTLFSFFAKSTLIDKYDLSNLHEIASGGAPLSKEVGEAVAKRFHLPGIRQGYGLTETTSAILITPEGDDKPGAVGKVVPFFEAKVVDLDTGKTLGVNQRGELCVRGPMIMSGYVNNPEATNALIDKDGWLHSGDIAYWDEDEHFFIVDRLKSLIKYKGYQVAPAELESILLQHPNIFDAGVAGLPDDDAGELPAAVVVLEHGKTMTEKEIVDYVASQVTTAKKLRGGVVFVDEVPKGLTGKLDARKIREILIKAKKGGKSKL
# Assay: qHTS Assay for Inhibitors of Firefly Luciferase; further: nearly all actives have a fitted effect of over 40% in size
# Details: purified firefly luciferase, luminescence, 8 min; series mostly up to 57.1 µM
# Outline: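 Firefly luciferase (PKLight detection mix) with 10 uM ATP in pH 7.2 imidazole buffer (KCl, MgCl2, Tween 20, BSA). Compounds tested across a concentration series (qHTS). Luminescence read after 8 min at ambient temperature.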
# Potency means the concentration at half of the fitted maximal effect.
SMILES,Potency,"activity change, negative = inhibition"
CCn1ccnc1C[C@@H]1COc2ccccc2O1,inactive,–
O=C(COc1ccc2oc3c(c2c1)CCCC3)Nc1ccccn1,inactive,–
CCCOC(=O)C1=C(C)NC2=C(C(=O)C(C(=O)OC)C(C)C2)C1c1ccc(N(C)C)cc1 (centres undefined),inactive,–
O=C(c1cc(-c2cccs2)on1)N1CCCCC1,15.8 µM (active),–
COc1ccc(Br)c2c1C[C@H](C(=O)O)CC2,–,3.64% [at 11.4 µM] (inactive)
OCCCNCc1ccccn1,–,3.67% [at 11.4 µM] (inactive)
CCn1nc(C(=O)OCC(=O)N2c3ccccc3CC2C)c2ccccc2c1=O (centres undefined),inactive,–
Cc1nc(SCC(=O)Nc2cc(C)on2)c2c(C)c(C)sc2n1,inactive,–
COC(=O)COc1ccc2oc(=O)cc(C)c2c1,inactive,–
CCOC(=O)CSc1nnc(-c2cccc(Br)c2)o1,inactive,–
Cc1ccc(OCC(O)CN2CCN(CC(O)COc3ccc(C)cc3Cl)CC2)c(Cl)c1 (centres undefined),inactive,–
CCOC(=O)C1CCCCN1Cc1ccc(OC)c(OC)c1OC (centres undefined),inactive,–
CCN(Cc1ccncc1)C(=O)[C@@H](CO)c1ccccc1,inactive,–
CN=C1SC(C(=O)O)CC(=O)N1C (centres undefined),inactive,–
COc1ccc(-c2nnc(SCC(=O)c3cccs3)o2)c(OC)c1,12.6 µM (active),–
O=S1(=O)CCN2C(=N1)SC1=C2CCN(Cc2ccccc2)C1,inactive,–
COc1ccc2nc(NC(=O)c3ccc(Br)s3)sc2c1,12.6 µM (active),–
CCN(CC)S(=O)(=O)c1cc(C(=O)Nc2ccccn2)ccc1C,15.8 µM (active),–
CNC(=O)c1ccc2nc(NC(C)=O)sc2c1,inactive,–
CCOC(=O)c1nc(-c2ccc3c(c2)OCO3)[nH]c1C,15.8 µM (active),–
CCn1c(SCC(=O)Nc2nc3ccc(OC)cc3s2)nnc1-c1ccoc1C,inactive,–
Cc1ccnc(-n2sc3ccccc3c2=O)n1,20 µM (active),–
Cc1cc(=O)oc(C)c1C(=O)Nc1cnc2ccccc2c1,inactive,–
CN(C(=O)COc1ccccc1)c1nnc(-c2ccncc2)s1,inactive,–
N#CCCN(CCC#N)c1nnc(-c2ccccc2)s1,inactive,–
COc1ccccc1-c1cc(C(=O)N2CCCCC2)no1,25.1 µM (active),–
CCN(CC)S(=O)(=O)c1cccc(C(=O)Nc2ccccc2)c1,inactive,–
CCC(=O)N1c2ccc(S(=O)(=O)CCC(=O)N3CCN(c4ccccc4)CC3)cc2CC1C (centres undefined),inactive,–
c1ccc(CNc2ncncc2-c2cccnc2)cc1,–,-1.06% [at 2.29 µM] (inactive)
